High-throughput results (PubChem)
PI4K2A block = inhibitors of human PI4K2A. AID 1346378. purified PI4K2A, ADP-Glo luminescence, 1 h; active compounds read low. Q9BTU6. activity change, negative = inhibition, % at 76.9 µM. 0.13% of 420,000 active; in the data active = activity change below about -50%; inconclusive = mostly about -30% to -49%;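 note: -100% = wells without enzyme as full effect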
Target sequence (Q9BTU6 whole entry, looked up): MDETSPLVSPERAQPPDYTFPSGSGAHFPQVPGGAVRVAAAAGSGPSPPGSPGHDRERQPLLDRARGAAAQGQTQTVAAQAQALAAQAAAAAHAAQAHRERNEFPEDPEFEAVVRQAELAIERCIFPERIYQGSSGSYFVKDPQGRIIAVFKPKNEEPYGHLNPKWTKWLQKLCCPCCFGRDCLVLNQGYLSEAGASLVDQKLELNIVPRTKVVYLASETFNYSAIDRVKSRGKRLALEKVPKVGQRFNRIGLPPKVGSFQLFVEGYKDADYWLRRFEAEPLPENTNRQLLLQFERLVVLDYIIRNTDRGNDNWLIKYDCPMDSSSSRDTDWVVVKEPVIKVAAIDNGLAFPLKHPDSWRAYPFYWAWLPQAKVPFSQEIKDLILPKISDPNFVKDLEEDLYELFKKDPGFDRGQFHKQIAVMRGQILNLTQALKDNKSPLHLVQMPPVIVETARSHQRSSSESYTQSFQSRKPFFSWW
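PI4K2A activity was measured by ADP-Glo luminescence: enzyme (4 ug/mL stock) and phosphatidylinositol (1.2 mM stock) in Tris pH 7.5/MgCl2/EGTA/Triton X-100 buffer were reacted with ATP (300 microM stock) for one hour at ambient temperature.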
KB-V1 MDR tox = kills drug-selected multidrug resistant KB-V1 cells; Potency, µM (highest dose often 46.1 µM), most hits filed as cytotoxic; 3.4% of 400,000 active; KB-V1 MDR cells viability, CellTiter-Glo, 72 h; note: potency is the fitted concentration of half-maximal effect; nearly all actives have a fitted effect of over 60% in size
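Following 72 h at 37 degrees C with compound, KB-V1 cell viability was read by CellTiter-Glo luminescence, medium being phenol-red-free DMEM plus 10% FBS; concentration-response parameters came from normalized, curve-fitted qHTS data.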
A549 tox = kills or reduces viability of A549 cells in Nrf2 counter-screen; A549 ARE-Fluc cells, CellTiter-Fluor viability, 18-24 h; Potency, µM (top dose mostly 46 µM), inactives show at the top dose activity change, negative = cytotoxicity, actives largely listed as inhibitors; 0.16% of 390,000 active; note: potency is the fitted concentration of half-maximal effect
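A549 ARE-Fluc cells in 5% FBS OPTI-MEM, 5000 cells/well, rested 2 h then exposed to compounds in concentration-response for 18-24 h at 37 °C. Viability by CellTiter-Fluor fluorescence (Ex 405/Em 525) after 30 min; luciferase luminescence (BugLite, 15 min, RT) read afterwards.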
Giardia kill = kills Giardia lamblia; AID 540267; Giardia lamblia trophozoite viability; activity change, % at 7.66 µM, hits read low; 0.15% of 340,000 active; in the data active = activity change below about -80%; inconclusive = between about -30% and that limit;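 note: parasites exposed to compound for two days anaerobically before the ATP read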
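Trophozoites 100 cells/well + cpd; 48 hrs, 37 deg C, anaerobic. ATPLite 1-Step added, 15-30 min RT, luminescence read (ATP-based viability).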
KB-3-1 cytotox = KB-3-1 parental cell cytotoxicity | KB-3-1 viability, CellTiter-Glo ATP luminescence, 72 h | Potency, µM (doses to about 46.1 µM), hits mostly cytotoxic | 1.4% of 400,000 active | AID 1347075; note: potency is the fitted concentration of half-maximal effect; nearly all actives have a fitted effect of over 60% in size
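Parental KB-3-1 viability, qHTS format: 72 h compound exposure, 37 °C; CellTiter-Glo; media-only wells and DMSO plates as controls; concentration-effect fits on corrected data.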
Nrf2 block = Nrf2 pathway inhibition | AID 504444 | Potency, µM (series often up to 46 µM), for the others: at the top dose activity change, negative = inhibition, actives largely listed as inhibitors | A549 ARE-Fluc reporter, luciferase luminescence, 18-24 h | 2.1% of 360,000 active; note: potency is the fitted concentration of half-maximal effect; nearly all actives have a fitted effect of over 60% in size
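Two sequential reads on A549 ARE_Fluc cells exposed to compound for 18-24 h: a CellTiter-Fluor fluorescence read for viability, then a luciferase luminescence read for Nrf2/ARE activity.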
Active calls of the source: *; i = inactive; ? = inconclusive; / = no result shown; ! = repeats disagree. Compounds with a hit are over-represented: about 5.7% of the library has one in this group of screens. Unless noted, calls come from the whole dose curve; as a rule, active = well fitted curve in the direction sought with a large enough effect; inconclusive = small, poorly fitted or top-dose-only effect, or another doubt; inactive = no such curve, though single readings can be large; an effect the other way counts as inactive or inconclusive. Unless noted, % is set by controls: 0 for no effect and ±100 for the full control effect.

SMILES	PI4K2A block	KB-V1 MDR tox	A549 tox	Giardia kill	KB-3-1 cytotox	Nrf2 block
COC(=O)c1ccccc1S(=O)(=O)N1CCC(c2nc3ccccc3o2)CC1	6	12µM*	-2%	-3	i	-29%
C[C@H](CO)N1C[C@H](C)[C@@H](CN(C)Cc2ccc(Cl)c(Cl)c2)Oc2c(NC(=O)CCC(F)(F)F)cccc2C1=O	4	i	-14%	7	?	18µM*
COC(=O)c1ccccc1NC(=O)c1ccccc1N(C)S(C)(=O)=O	-2	i	-3%	-2	i	/
CCC(=O)Nc1cc2c(cc1C(=O)CC)OCCO2	4	21µM*	-4%	-9	i	4%
CCOc1ccc(NC(=O)Cn2c(=O)cc(C)c3c(C)nn(C)c32)cc1	0	i	0%	/	i	13µM*
CCCn1c(NCc2cccc(OC)c2OC)nc2ccccc21	-2	i	0%	17	i	?
O=C(Nc1nnc(S(=O)(=O)N2CCCCC2)s1)c1cccc(Br)c1	4	i	-8%	17	?	26µM*
CN(C(=O)c1ccc(NC(=O)Cc2cccc(NC(=O)C3CCCN(C(=O)CCc4ccccc4)C3)c2)cc1)C1CCCC1 (centres undefined)	-2	i	-15%	-8	i	15µM*
CCOc1ccc(NC(=O)Nc2cccn(Cc3ccccc3)c2=O)cc1	-18	5.8µM*	?	11	?	9.2µM*
COC(=O)c1cc(-c2c(C)noc2C)c(=O)n2c1CCC2	-4	/	/	/	/	/
CCOC(=O)c1c(-c2ccc(-c3ccccc3)cc2)csc1NC(=O)CCN1CCOCC1	0	i	-9%	17	?	?
O=C(c1ccc2nsnc2c1)N1CCN(c2ccc([N+](=O)[O-])cc2)CC1	5	i	-7%	-27	?	23µM*
O=c1oc2ccc(Br)cc2cc1-c1nc2c(s1)CCc1ccccc1-2	/	i	0%	4	i	8%
O=C(Nc1cccc(Cl)c1)C1CCCN(S(=O)(=O)c2ccc(F)cc2)C1 (centres undefined)	-1	6.5µM*	?	6	?	/
CCSc1nnc(NC(=O)C2CCN(C(=O)c3ccco3)CC2)s1	/	i	3%	8	i	?
COc1cccc(Cn2c(NCC(C)C)nc3c2c(=O)n(C)c(=O)n3C)c1	-1	3.3µM*	-3%	35	i	?
CCOC(=O)c1sc2nc(CC(=O)OC)nc(N3CCN(c4ccc(OC)cc4)CC3)c2c1C	9	?	-15%	7	i	?
O=C(Nc1nccs1)c1ccc(S(=O)(=O)NCc2cccs2)cc1	1	18µM*	0%	-8	i	-29%
O=[N+]([O-])c1ccccc1/C=C/c1ccnc2ccccc12	/	i	/	/	?	/
CC(C)[C@H](N)C(=O)N[C@H](C(=O)N1CCC2CCN(S(=O)(=O)c3ccccc3)CC21)C(C)C (some centres undefined)	-1	/	/	/	/	/
Cc1ccc(-n2nc3c(=O)n(C(C)C(=O)NCCC4=CCCCC4)nc(C)c3c2C)cc1 (centres undefined)	1	?	-16%	-5	?	21µM*
O=[N+]([O-])c1ccc(Sc2ncccn2)c([N+](=O)[O-])c1	14	i	?	-2	i	23µM*
CCOc1ccc(C(=O)N/N=C/c2ccccc2[N+](=O)[O-])cc1	-4	?	9%	?	i	?
Cc1ccc(-c2noc(-c3ccc(NCc4ccco4)c([N+](=O)[O-])c3)n2)cc1	1	i	4%	/	i	2%
COc1ccc(/C(C)=N/NC(=O)Cc2cc(=O)[nH][nH]2)cc1OC	-8	/	/	/	/	/
SMILES	PI4K2A block	KB-V1 MDR tox	A549 tox	Giardia kill	KB-3-1 cytotox	Nrf2 block
Cc1c(C(=O)NCc2cccc(Cl)c2)sc(=O)n1Cc1ccc(C(=O)N(C)C)cc1	-1	21µM*	/	/	?	/
COc1ccc2[nH]c(C)c(C(=O)CN(C)CC(OC)OC)c2c1	/	i	/	/	i	/
C=CCN(c1ccc(OC)cc1)S(=O)(=O)c1ccc(Cl)c(C(=O)OCC(=O)c2c(N)n(C)c(=O)n(C)c2=O)c1	5	16µM*	-2%	18	i	1%
CNC(=S)N/N=C/c1c(C(=O)OC)cnn1-c1ccc(Cl)cc1	-29	/	/	/	/	/
C=CCNc1nc2cc(-c3ccccc3C)sc2c(=O)n1C	1	?	/	/	21µM*	/
c1csc(-c2csc3ncnc(NCCCN4CCOCC4)c23)c1	-9	3.3µM*	-2%	-4	?	/
COc1cc(C2CC(=O)Nc3ccccc3S2)cc(OC)c1OC (centres undefined)	-2	10µM*	6%	2	i	-21%
CN(C)c1ccc(/C=C/c2ccnc3ccccc23)cc1O	/	i	/	/	i	/
CCOC(=O)c1c(Nc2cc(C)cc(C)c2)nnc(-c2ccccc2)c1-c1ccccc1	-7	i	-5%	/	i	-1%
O=[N+]([O-])c1ccc(-c2nc(-c3ccncc3)no2)cc1	0	18µM*	2%	-19	i	6%
COc1ccc(/C=N/Nc2ncnc3sc4c(c23)CCCC4)cc1OC	7	?	?	16	18µM*	3%
Cc1cc2c(s1)c1cnn(Cc3c(Cl)ccc(C)c3F)c(=O)c1n2C	-2	/	-1%	/	/	3%
C[C@H](CO)N1C[C@H](C)[C@H](CN(C)S(=O)(=O)c2cccc(F)c2)OCc2ccccc2-c2c(n(C)c3ccccc23)C1=O	-10	i	/	/	23µM*	/
O=C(NCc1ccc(F)cc1)c1c(O)nc2ccccn2c1=O	-1	?	1%	/	?	-6%
CC(NCc1ccco1)C(=O)N1CCN(c2ccc(F)cc2)CC1 (centres undefined)	1	/	/	/	/	/
CS(=O)(=O)c1ccc(-c2cn3ccccc3n2)cc1	-7	/	/	/	/	/
CC(O)CN=c1cc(-c2ccccc2)oc2ccc(Cl)cc12 (centres undefined)	-2	?	-9%	2	21µM*	-12%
NC(=S)NN=Cc1nccc2c(N)cccc12	-11	i	/	/	?	/
C=CCN(Cc1nc(-c2ccc(OC)cc2)no1)C(=O)c1ccc2c(c1)OCO2	-3	21µM*	3%	-1	i	-23%
COc1ccc(C)cc1Nc1c2c(nc3ccccc13)CCC2	-1	2.9µM*	4%	26	0.65µM*	?
COc1cccc(N(C)C(=O)[C@@H](C2CC2)[C@@H](O)c2ccc(Cl)cc2)c1	3	/	/	/	/	/
CC(=O)OCC(NC(=O)C(CCCCNC(=O)OCc1ccccc1)NC(=O)OC(C)(C)C)C1OC(n2ccc(=O)[nH]c2=O)C(OC(C)=O)C1OC(C)=O (centres undefined)	/	/	0%	-4	/	20%
COc1ccc2[nH]c(=O)c(CN(C(=O)c3cccc(Cl)c3)c3cccc(C)c3)cc2c1	-2	i	1%	/	i	13%
O=C(/C=C/c1ccc([N+](=O)[O-])cc1)Nc1cccc(S(=O)(=O)NC2=NCCCCC2)c1	1	18µM*	-19%	4	i	18µM*
